# In ChEMBL document CHEMBL3988442, “University of Dundee, Small-Polar-MMV Screening Library” (2021):
# In all, about 66,000 compounds went through this assay and about 960 (1.5%) showed an effect of 50% or more. For the sample, strong results were picked, then their nearest neighbours and some compounds at random.
# System: Trypanosoma brucei
# Experiment: Trypanosoma brucei 72 hour study
# Assay type: functional, organism-based
# Parameters: scale not given: in the data most compounds retested in dose-response had high values
SMILES,"Percent Effect (30 µM, 30.03 µM) [%]","Percent Effect (30.3 µM, […]) [%]"
CCOC(=O)[C@@H]1[C@@H](c2ccccc2)CN2CCNC[C@H]12,–,-24.8
Fc1ccccc1CN1CCCC2(CCN(c3ncccn3)C2)C1 (stereo not drawn),–,102.7
Cc1noc(C)c1CN1C[C@@H]2COC[C@H](C(=O)N3CCCO3)[C@@H]2C1,–,-103.2
CN1CC2(CCNCC2)CC1C(=O)NCCCNc1cccnc1 (stereo not drawn),–,-6.231
COCCN1CCC2(COCc3cnc(-c4ccccc4)nc32)C1.O=C(O)C(F)(F)F (stereo not drawn),–,-55.77
COCCN1CCN(c2cccc(C)n2)Cc2ccc(C)nc21.O=C(O)C(F)(F)F.O=C(O)C(F)(F)F,–,60.56
Cc1ccc2c(c1)C(NC(C)C)CC21CCNCC1.Cl (stereo not drawn),–,-30.38
O=C(O)C(F)(F)F.O=S(=O)(C1CC1)N1CCOC2(CCCN(Cc3ccccn3)C2)C1 (stereo not drawn),–,-44.45
CN(C)CCOCc1cncc2c1CCN(C1CCOC1)C2.O=C(O)C(F)(F)F.O=C(O)C(F)(F)F.O=C(O)C(F)(F)F (stereo not drawn),–,-50.42
Cc1cc(N2CCC(NC(C)Cc3ccsc3)CC2)nc(C)n1 (stereo not drawn),18.53,–
COc1ncccc1CN1C[C@H]2CCN(c3ncccn3)C[C@H]2C1.O=C(O)C(F)(F)F,–,-7.481
O=C(NC[C@]12COC[C@H]1CN(Cc1cccnc1)C2)c1ccsc1.O=C(O)C(F)(F)F.O=C(O)C(F)(F)F,39.91,–
O=C(C[C@@H]1COC[C@H]2CN(Cc3cccnc3)C[C@@H]12)NCC1CC1.O=C(O)C(F)(F)F.O=C(O)C(F)(F)F,–,-16.86
CC(C)N(C)Cc1cncc2c1CCN(CC(=O)N(C)C)C2.Cl.Cl.Cl,–,7.599
O=C(Nc1cccnc1)[C@H]1CN(Cc2nccs2)C[C@H]2OCC[C@@H]12.O=C(O)C(F)(F)F.O=C(O)C(F)(F)F.O=C(O)C(F)(F)F,6.623,–
Cc1cccc(CN2C[C@@H]3COC[C@H](NS(C)(=O)=O)[C@@H]3C2)n1.O=C(O)C(F)(F)F.O=C(O)C(F)(F)F,–,-15.48
COc1cc(C2SCC(=O)Nc3[nH]ncc32)cc2c1OCO2 (stereo not drawn),–,86.32
COc1cc(OC)c(C2SCC(=O)Nc3n[nH]cc32)cc1OC (stereo not drawn),60.77,–
COc1ccccc1C1SCC(=O)Nc2n[nH]cc21 (stereo not drawn),40.76,–
O=C(O)C(F)(F)F.O=C(O)C(F)(F)F.O=C(O)C(F)(F)F.c1cncc(CN2CCN3C[C@H](Oc4cncnc4)C[C@H]3C2)c1,–,-85.06
CN1CC[C@H]2OCC[C@@]2(C(=O)NCCc2ccccn2)C1.O=C(O)C(F)(F)F.O=C(O)C(F)(F)F,–,-17.73

SMILES,"Percent Effect (30 µM, 30.03 µM) [%]","Percent Effect (30.3 µM, […]) [%]"
COc1c(C2SCC(=O)Nc3[nH]ncc32)cc2c(c1OC)OCO2 (stereo not drawn),–,46.19
Cl.Cl.NCC1[C@H]2CN(CCc3ccccc3)C[C@@H]12 (stereo partly drawn),–,0.5802
COc1ccc(C2SCC(=O)Nc3n[nH]cc32)c(OC)c1OC (stereo not drawn),-21.04,–
Cc1ccc2c(c1)C(NC1CC1)CC21CCNCC1.Cl (stereo not drawn),–,51.53
Cc1nc(CN2CCO[C@@H]3CC(COc4ccccn4)C[C@H]32)cs1.O=C(O)C(F)(F)F.O=C(O)C(F)(F)F (stereo partly drawn),–,-42.66
CN(c1ncccc1C#N)C1CCN(CCc2ccncc2)CC1,-5.163,–
CCC1CNCc2cc3c(C)ccc(C)c3nc2O1 (stereo not drawn),–,58.28
O=C(O)C(F)(F)F.O=C(O)C(F)(F)F.c1cnc(N2CC[C@@H]3CN(Cc4ccncc4)CCO[C@@H]3C2)nc1,–,-15.11
O=C1CSC(c2ccc3c(c2)OCO3)c2cnn(C3CCCCC3)c2N1 (stereo not drawn),6.351,–
Cc1cccc(CN2C(=O)C[C@H]3[C@@H]2CCN3CC2CC2)n1.O=C(O)C(F)(F)F.O=C(O)C(F)(F)F,–,9.244
CCCN1C(=O)CC2(CCCNC2)C1=O.Cl (stereo not drawn),–,-8.6
Cc1cc(CN2C[C@@H]3COC[C@H](C(=O)N4CCCCO4)[C@@H]3C2)no1.O=C(O)C(F)(F)F,–,-104.8
Cc1cc(N2CCC(NC(C)Cc3ccsc3)CC2)nc(N)n1 (stereo not drawn),101,–
O=C(O)C(F)(F)F.O=C(O)C(F)(F)F.c1ccc(N2CC[C@@H]3CN(Cc4ccncc4)CCO[C@@H]3C2)cc1,–,99.05
O=C(NCc1ccccn1)[C@]12COC[C@H]1CN(Cc1ccsc1)C2.O=C(O)C(F)(F)F.O=C(O)C(F)(F)F,–,-46.8
O=C(O)C(F)(F)F.O=C(O)C(F)(F)F.c1cc(COC[C@]23COC[C@H]2CN(Cc2ccsc2)C3)ccn1,16.71,–
CC(C)CN1CCC2(C1)CN(c1ncccn1)C2.O=C(O)C(F)(F)F,-1.682,–
c1cnc(N2CCCC3(CCN(Cc4ccsc4)C3)C2)nc1 (stereo not drawn),44.57,–
c1cnc(N2CCCC3(CCN(Cc4cccs4)C3)C2)nc1 (stereo not drawn),–,-58.76
O=C(O)C(F)(F)F.c1cnc(N2C[C@H]3CCN(Cc4ccncc4)C[C@H]3C2)nc1,–,-2.942
COc1cc(C2SCC(=O)Nc3[nH]ncc32)c(OC)c2c1OCO2 (stereo not drawn),–,5.203

SMILES,"Percent Effect (30 µM, 30.03 µM) [%]","Percent Effect (30.3 µM, […]) [%]"
Cn1nc(CN2CCCCC(N)C2)c2c(Cl)cccc21 (stereo not drawn),–,88.2
O=C(O)C(F)(F)F.O=C(O)C(F)(F)F.O=C(O)C(F)(F)F.c1cc(COC[C@]23COC[C@H]2CN(Cc2ccncc2)C3)ccn1,-36.39,–
Cn1ccc2c(C(=O)NC3CN4CCC3CC4)cccc21 (stereo not drawn),-26.79,–
O=C(Cc1ccccc1)N1CCC2(CCN2Cc2ccc(F)cc2)C1.O=C(O)C(F)(F)F (stereo not drawn),–,10.12
Cc1ccc2c(c1)C1(CCNCC1)CC2NC1CC1.Cl.Cl (stereo not drawn),–,15.24
Fc1cccc(CN2CCC3(CCN3c3ncccn3)C2)c1.O=C(O)C(F)(F)F (stereo not drawn),–,-29.27
CN1CCN(S(=O)(=O)c2cccc(F)c2)Cc2cccnc21.O=C(O)C(F)(F)F,–,-5.986
COc1cc(C2SCC(=O)Nc3ccsc32)cc(OC)c1O (stereo not drawn),23.79,–
CN(C)CCN1CCN(Cc2cccs2)Cc2cccnc21.O=C(O)C(F)(F)F.O=C(O)C(F)(F)F.O=C(O)C(F)(F)F,–,-59.56
OCC1N(Cc2ccco2)[C@H]2CC[C@]1(O)CC2 (stereo partly drawn),–,-9.73
O=C(NCc1cnn2cccnc12)C1CC2(CCNCC2)CN1 (stereo not drawn),54.89,–
Cc1cccc(-c2ncc(CNC(C)Cc3ccncc3)cn2)c1 (stereo not drawn),–,-157.2
Cc1cccc(CN2CCC[C@@H]3CN(C(=O)c4ccco4)C[C@@H]32)n1.O=C(O)C(F)(F)F,-18.06,–
CCN1C[C@@H]2[C@@H](OC)CCN(C(=O)Cc3ccsc3)[C@@H]2C1.O=C(O)C(F)(F)F,–,-11
CCC1CCCCN1CCc1ccncc1 (stereo not drawn),–,96.43
O=C(O)C(F)(F)F.O=C(O)C(F)(F)F.O=C([C@H]1C[C@H]2OCC[C@H]2N(Cc2cccnc2)C1)N1CCCCO1,–,-300.7
CN(C)Cc1cncc2c1CCN(C1CCOCC1)C2.Cl.Cl.Cl,–,-35.22
COCCN1CCN(S(C)(=O)=O)Cc2ccc(C)nc21.O=C(O)C(F)(F)F,–,-28.84
CCc1ccc(CN2CC[C@@H]3NC(=O)CC[C@@H]32)o1.O=C(O)C(F)(F)F,–,-13.17
O=C(C1CCOCC1)N1C[C@H]2CNC[C@H]2C1,–,14.48
O=C1CSC(c2cccs2)c2cnn(C3CCCC3)c2N1 (stereo not drawn),106.7,–

SMILES,"Percent Effect (30 µM, 30.03 µM) [%]","Percent Effect (30.3 µM, […]) [%]"
Cc1noc(C)c1CN1C[C@@H]2COC[C@@H](C(=O)N3CCCO3)[C@@H]2C1,–,79.91
COCCN1CCC12CCN(C(=O)c1ccc(C)nc1)C2.O=C(O)C(F)(F)F (stereo not drawn),–,8.313
CNC(=O)c1ccc2c(c1)C1(CCN(C(C)C)CC1)C(=O)N2.O=C(O)C(F)(F)F,–,-29.31
COCc1cncc2c1CCN(Cc1cccs1)C2.O=C(O)C(F)(F)F.O=C(O)C(F)(F)F,–,-85.33
CC1CN(CCc2ccncc2)CCO1 (stereo not drawn),-38.53,–
O=C(O)C1CC2(CCN(c3nccc4ccccc34)CC2)CN1 (stereo not drawn),23.73,–
CC(C)n1ccc2ccc(C(=O)NC3CN4CCC3CC4)cc21 (stereo not drawn),-12.75,–
Cc1cc(CC(C)NC2CCN(CC(C)C)CC2)[nH]n1 (stereo not drawn),11.44,–
COC(=O)c1ccc(C2SCC(=O)Nc3c2cnn3C2CCCC2)cc1 (stereo not drawn),9.206,–
COc1cc(C2SCC(=O)Nc3n[nH]cc32)cc(OC)c1O (stereo not drawn),53.45,–
Cc1noc(C)c1CN1CC[C@H]2OCC[C@@]2(C(=O)N2CCCC2)C1.O=C(O)C(F)(F)F,-22.78,–
Cn1ncc2c(NC3CN4CCC3CC4)nc(-c3ccncc3)nc21 (stereo not drawn),–,99.69
CCO[C@@H]1CC[C@H]2[C@H]1OCCN2CC1CCC1.O=C(O)C(F)(F)F,-19.35,–
O=C(O)C(F)(F)F.O=C(O)C(F)(F)F.c1cc(COC[C@]23COC[C@H]2CN(CC2CCC2)C3)ccn1,51.43,–
COc1ccc(OC)c(C2SCC(=O)Nc3n[nH]cc32)c1 (stereo not drawn),38.65,–
CC(Cc1cccc(F)c1)NCc1cnc(N2CCN(C)CC2)nc1 (stereo not drawn),94.94,–
Cc1cccc(-c2ncc(CNC(C)Cc3ncccc3C)cn2)c1 (stereo not drawn),–,-134.7
CCC1CNCc2cc3c(OC)ccc(OC)c3nc2O1 (stereo not drawn),–,8.287
Cc1cccc(CN2CC[C@H]3OCC[C@@]3(C(=O)N3CCCO3)C2)n1.O=C(O)C(F)(F)F.O=C(O)C(F)(F)F,–,-52.48
COCCN1CCN(c2ccc(C)nn2)Cc2ccc(C)nc21.O=C(O)C(F)(F)F.O=C(O)C(F)(F)F,–,6.262
